High-throughput results (PubChem)
Giardia FBPA inh: qHTS Assay for Inhibitors of Fructose-1,6-bisphosphate Aldolase from Giardia Lamblia | purified Giardia FBPA | Potency, µM (titrated, usually from 59.6 µM), for the others: top-dose activity, negative = inhibition, actives largely listed as inhibitors | 290,000 tested, 0.71% active | A8B2U2; further: potency means the concentration at half of the fitted maximal effect; on the % scale 0 is the no-effect control and ±100 the full control effect; nearly all actives have a fitted effect of over 55% in size
Target sequence (A8B2U2 whole entry, looked up): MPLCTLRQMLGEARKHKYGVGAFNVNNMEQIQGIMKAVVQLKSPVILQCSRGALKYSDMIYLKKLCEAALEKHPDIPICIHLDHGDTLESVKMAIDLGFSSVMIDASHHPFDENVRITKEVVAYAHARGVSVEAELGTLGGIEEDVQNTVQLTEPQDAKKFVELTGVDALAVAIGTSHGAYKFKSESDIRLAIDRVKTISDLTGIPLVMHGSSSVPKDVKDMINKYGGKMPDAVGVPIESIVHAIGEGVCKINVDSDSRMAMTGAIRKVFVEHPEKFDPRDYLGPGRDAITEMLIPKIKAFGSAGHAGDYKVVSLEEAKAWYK
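40 nM FBPA preincubated 10 min at RT with compound (up to 57.5 uM final), then substrate plus GAPDH/TPI/NAD/arsenate coupling and diaphorase/resazurin added. Fluorescence read after 20 min at RT, 525/598 nm.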
Shiga toxin inh: A qHTS for Small Molecule Inhibitors of Shiga Toxin; Vero cells, Shiga toxin protein synthesis inhibition reporter; inhibition, % at 38.7 µM; 290,000 tested, 9.2% active; AID 2315, 2010; in the data active means inhibition mostly above about 28%, no sharp cut-off; inactive means mostly below about 43%; further: 0% is about no effect
CHX counter: Cycloheximide Counterscreen for Small Molecule Inhibitors of Shiga Toxin. cell reporter, cycloheximide protein synthesis inhibition counterscreen. max response, %. 300,000 tested, 12% active; in the data active means max response mostly above about 13%, no sharp cut-off; inactive means mostly below about 14%; further: read at 38.3 µM for the half of the compounds with a filed dose; 0% is about no effect
NS1 function inh: qHTS Assay for Inhibitors of Influenza NS1 Protein Function; Potency, µM (highest dose often 46.1 µM), without a hit: top-dose activity, positive = more growth; 270,000 tested, 0.4% active; calls by dose curve; further: potency means the concentration at half of the fitted maximal effect; actives are rising curves; nearly all actives have a fitted effect of over 50% in size
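Recovery from NS1-induced slow growth read by OD600 in budding yeast switched to galactose assay medium (pH 6.0, -URA) at 1:100 dilution. Compound 23 nl per well; the matching strain lacking NS1 serves as control.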
LmPK inhibitor: qHTS Assay for Inhibitors of Leishmania Mexicana Pyruvate Kinase (LmPK) | purified LmPK, Kinase-Glo ATP luminescence, 1 h | Potency, µM (titrated, usually from 57.5 µM), for the others: at the highest dose activity change, negative = inhibition, most hits filed as inhibitors | 290,000 tested, 0.37% active | AID 1721, 2009; further: potency means the concentration at half of the fitted maximal effect; on the % scale 0 is the no-effect control and ±100 the full control effect
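Kinase-Glo luminescence read after 1 h RT reaction of 0.1 nM LmPK with 0.5 mM PEP and 0.1 mM ADP. Activity scaled between uninhibited and enzyme-free controls.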
Starred values were filed as active, the others as inactive; u = inconclusive; x = no result given; [ ] = remark or other dose. Only some compounds are listed: those with a hit (about 14% of all), similar ones and a draw of the others. Unless noted, the call rests on the fitted dose curve; in most records, active means well fitted curve in the direction sought with a large enough effect; inconclusive means small, poorly fitted or top-dose-only effect, or another doubt; inactive means no such curve, though single readings can be large; an effect the other way counts as inactive or inconclusive.

SMILES	Giardia FBPA inh	Shiga toxin inh	CHX counter	NS1 function inh	LmPK inhibitor
CCCCN(C)S(=O)(=O)c1ccc(C(=O)N(CCN(C)C)c2nc3ccc(C)cc3s2)cc1	7.0%	44.2*	19.8*	x	-1.8%
Cc1cc(Cl)nc(-c2ccccc2)n1	3.1%	-17.1	1.3	-0.1%	10.0%
Cc1c(C(=O)O)nc(/C=C\C(=O)O)[nH]c1=O	x	x	x	-2.0%	x
COc1ccc(S(=O)(=O)Nc2cccc3ccccc23)cc1	x	-7.3	-3.6	x	x
O=C(N/N=C/c1cccnc1)c1ccc([N+](=O)[O-])cc1Cl	-0.5%	35.0	10.4	4.5%	-1.9%
CC(=O)c1ccc[n+](CC(=O)NC(C)c2ccccc2)c1 (stereo not given)	7.7%	-10.2	-6.5	0.4%	2.3%
Cc1ccc(/C=C/c2nc3ccccc3[nH]2)o1	u	51.3*	40.0*	x	15.8µM*
COc1ccc(C(=O)N2CCC3(CC2)CN(C(=O)NC(C)C)C3)cc1	6.4%	x	x	x	x
CSc1cccc(NC(=S)NC(=O)CCc2ccccc2)c1	-0.8%	22.3	23.0*	-10.0%	7.6%
O[C@@H](c1cc(C(F)(F)F)nc2c(Cl)cc(Cl)cc12)C1CCCCN1 (stereo not given in full)	x	x	x	-3.2%	x
Cn1c(CCNC(=O)c2cc(COc3ccc(F)c(F)c3)on2)nc2ccccc21	x	73.1*	16.3	-13.8%	-4.2%
Cc1ccc(-n2nc3c(=O)n(CCCC(=O)NCCN4CCN(C)CC4)nc(C)c3c2C)cc1	x	-3.3	-2.5	5.1%	2.5%
COc1cccc([C@@H]2Oc3ccc(Br)cc3C[C@H]2OC(=O)N[C@H](C)C2CCCCC2)c1	-2.6%	x	x	x	x
O=C(NNC(=O)c1cc2ccccc2cc1O)c1cccs1	-5.3%	109.4*	44.9*	-3.1%	0.0%
c1ccc(-c2ccc(-n3ccnc3)cc2)cc1	-6.4%	35.6	8.0*	-129.0%	-6.0%
CC(NC=O)c1nc2ccccc2n1CCc1ccccc1 (stereo not given)	-11.1%	-17.7	-1.4	2.4%	-6.1%
Cc1ccc(Nc2ncc3c(n2)CC(C)(C)CC3=O)cc1	15.8%	118.5*	34.0*	-5.0%	0.4%
O=C(O)Cc1cccnc1	x	x	x	-1.4%	x
O=C1OCCN1/N=C\c1ccc([N+](=O)[O-])o1	-8.6%[21.7 µM]	x	x	x	x
CC(=O)Nc1ccccc1	1.3%	x	x	x	x
COc1cc(/C=C2/C(=N)N3N=C(C(C)C)SC3=NC2=O)ccc1OS(=O)(=O)c1ccccc1	-11.7%	49.3	8.7*	-0.7%	-3.4%
CC1=CC(=O)C2=C(C)CC[C@@H]3[C@@H](OC(=O)[C@H]3C)[C@H]12	6.1%[21.7 µM]	x	x	x	x
CCCn1c2ccccc2c2nc3ccccc3nc21	-4.5%	26.8	18.6*	-131.5%	-2.2%
CCc1cccc(CC)c1NC(=O)Cn1c(-c2ccccc2Cl)nc2ccccc21	-5.0%	37.2*	22.3*	7.6%	0.8%
CO/N=C(/C)CCC(=O)OC[C@@H]1O[C@H](C#Cc2ccccc2)C=C[C@@H]1Oc1ccc(C)cc1	-1.8%[12.9 µM]	x	x	x	x
SMILES	Giardia FBPA inh	Shiga toxin inh	CHX counter	NS1 function inh	LmPK inhibitor
O=C(N/N=C/c1cc([N+](=O)[O-])ccc1O)c1cccc2cc[nH]c12	8.6%	31.0*	33.1*	-30.4%	-2.3%
Oc1ccc(-c2n[nH]c(=S)n2-c2ccc3c(c2)OCCO3)c(O)c1	-0.4%	35.1*	17.1*	u	u
Cc1ccc(NC(=O)CN2C(=O)N/C(=C/c3cc(C)n(-c4ccc(C(=O)O)cc4)c3C)C2=O)cc1	-12.1%	84.5*	32.6	x	3.3%
C=CCNC(=O)C(=O)Nc1cc2c3c(c1)CCC(=O)N3CCC2	x	37.8	-2.0	-11.3%	-2.8%
COC(=O)c1ccc(CSc2nnc3c(n2)[nH]c2ccccc23)cc1	1.4%	10.3	11.5	3.6%	-0.7%
CN(C)c1ccnc(-n2cccc2/C=N/OCc2ccccc2)c1C#N	2.2%	-3.7	-1.5	-49.2%	4.4%
NNC(=O)c1cc(Br)cs1	4.1%	32.6*	26.0	2.5%	-2.7%
COc1ccc2oc3ccc(OC)cc3c(=O)c2c1	1.7%	156.1	22.4*	-38.6%	-11.5%
S=c1[nH]nc(-c2ccc(Cl)cc2Cl)n1-c1ccccc1	19.5%	x	39.7*	3.6%	-18.9%
CCn1ccc(C(=O)Nc2cccc(Cl)c2)n1	-2.2%	105.7*	35.5*	-7.2%	-16.1%
CCOC(=O)Cn1c2ccccc2c2nc3ccccc3nc21	-17.7%	27.6	11.6*	-0.4%	1.1%
S=C(Nc1ccc(Cl)c(Cl)c1)NC1CCN(Cc2ccccc2)CC1	-0.1%	-7.0	-7.1	-7.7%	0.8%
Cc1cc(C(=O)O)ccc1[C@H](N)C(=O)O	8.4%	x	x	x	x
Clc1ccc(CNc2ccccn2)cc1	-1.0%	54.5*	30.8*	0.1%	-4.8%
Cc1cccc(C)c1NC(=S)NC(=O)CCc1ccccc1	x	0.9	-2.1	-2.6%	1.9%
Cc1ccc(C(=O)/C=C/N(C)C)o1	-1.3%	26.1	15.7	-0.8%	-3.0%
O=C1C(=O)N(Cc2ccncc2)C(c2cccc(O)c2)/C1=C(\O)c1ccc2c(c1)OCCO2 (stereo not given)	-17.0%	78.1*	32.0*	6.9%	-0.5%
CC1=C(C)CC(C(=O)NNC(=O)c2csc(C)c2C)C(C(=O)O)C1 (stereo not given)	3.8%	79.3*	20.9*	12.8%	0.4%
COc1ccc(CNC(=O)COC(=O)c2cc(-c3ccc(Cl)s3)nc3ccccc23)cc1	2.1%	25.2	11.1	7.4%	8.9%
COC(=O)C/C=C1\c2ccccc2C(OC)C1C (stereo not given)	-0.9%[12.9 µM]	x	x	x	x
CCOCCCNC(=O)c1cc(Nc2ccc(OC)cc2OC)nc2ccccc12	-3.5%	-1.6	2.2	-5.2%	-7.7%
COc1ccc(NC(=O)/C(=C\c2ccc(F)cc2)NC(=O)c2ccco2)cc1	2.9%	-4.9	-10.9	-8.7%	5.3%
COc1ccc(S(=O)(=O)N2CCOCC2)cc1NC(=O)CSc1nnc2c(n1)[nH]c1ccccc12	-4.8%	-9.5	3.6	7.7%	8.9%
O=C(O)CCn1c(-c2ccccn2)nc2ccccc21	-4.0%	39.5	10.8*	13.6%	-1.1%
O=C(Nc1ccc(CN2CCOCC2)cc1)c1ccccc1F	1.4%	91.6*	41.9*	8.0%	0.9%
CCOc1ccc(C(=O)NC2=NCCS2)cc1	0.9%	82.9*	27.5*	0.4%	0.5%
